21 compounds from PubChem BioAssay AID504715 (Sanford-Burnham Center for Chemical Genomics, 2011) can be followed below.

SMILES strings stand for the structures. Some of the results follow. Calls of active or inactive are those of the source.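 Rule for the calls: active = compounds giving 40% or more inhibition at 20 µM in any one of the three replicates; inactive = the rest.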

The target of this assay is Uracil-DNA glycosylase (Escherichia coli (strain K12)) (UniProt P12295). The assay can be described thus: E. coli UDG inhibitors, confirmation, counter-screen for APOBEC3G inhibitor project, biochemical, single concentration, fluorescence, FAM/TAMRA oligo (AID 504715).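 Note: plate controls were DMSO wells with UDG and oligo for no effect and DMSO wells lacking both for full effect; inhibitors lower the FAM signal released by uracil excision and alkaline cleavage.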 Conditions: UDG counterscreen, at 20 µM, hits give high values.
Uracil-DNA glycosylase (Escherichia coli (strain K12)), sequence (P12295 whole entry, looked up): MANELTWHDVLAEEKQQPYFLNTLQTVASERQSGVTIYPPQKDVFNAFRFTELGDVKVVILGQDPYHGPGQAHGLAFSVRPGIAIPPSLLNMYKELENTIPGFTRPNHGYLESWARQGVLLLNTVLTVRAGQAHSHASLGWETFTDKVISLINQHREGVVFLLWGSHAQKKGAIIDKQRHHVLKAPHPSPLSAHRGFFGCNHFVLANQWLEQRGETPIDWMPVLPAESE
Regarding `S=c1[nH]nc(-c2ccc(Cl)cc2)n1CC1CCCO1` (stereo unspecified), the inhibition is 2.84% (inactive).

Take `O=c1[nH]c2ccccc2n2c(-c3ccccc3)nnc12`: the inhibition is -5.75% (inactive).

For the compound `Fc1ccc(Nc2nnns2)cc1`, the inhibition was 3.44% (inactive).

Take `CCOC(=O)c1sc(=S)n2c1[nH]c(=O)c1ccc(C(=O)OC)cc12`: the inhibition is 1.35% (inactive).

`S=c1[nH]nc(-c2ccncc2)n1/N=C/c1ccccc1Cl`: the inhibition is -3.82% (inactive).

Turning to `COc1ccc(OCc2n[nH]c(=S)n2N)cc1`, the inhibition was -3.03% (inactive).

In the case of `S=c1[nH]nc(-c2ccco2)n1/N=C/c1ccccc1`, the inhibition is -2.84% (inactive).

For `O=C(Cn1cnc([N+](=O)[O-])n1)NCCc1ccccc1`, the inhibition was 5.33% (inactive).

With `Cc1ccnc(-n2sc3ccccc3c2=O)n1`, the inhibition was -5.94% (inactive).

On to `Cc1nc([N+](=O)[O-])nn1C12CC3CC(CC(Br)(C3)C1)C2`, for which the inhibition was 2.58% (inactive).

As for `O=C1C=CC(=O)N1c1ccc(N2CCCCC2)cc1`, the inhibition is -1.51% (inactive).

As for `CCC(CC)c1nnc(NC(=O)C2CCN(C(=O)c3ccco3)CC2)s1`, the inhibition is 4.07% (inactive).

As to `S=c1[nH]nc(NCCc2ccccc2)s1`, the inhibition is -0.78% (inactive).

For the compound `Cc1cc(-c2n[nH]c(=S)n2/N=C/c2ccco2)n[nH]1`, the inhibition was 2.12% (inactive).

As for `COC(=O)c1cccc(-n2[nH]nnc2=S)c1`, the inhibition is -3.23% (inactive).

As for `COc1ccc(OCc2nnc3n2N=C(c2ccccc2)C(CC(=O)O)S3)cc1` (stereo unspecified), the inhibition was -3.19% (inactive).

As for `Cc1cc(-c2n[nH]c(=S)n2-c2ccc(C)c(C)c2)no1`, the inhibition was -3.59% (inactive).

As for `S=c1[nH]nc2c3c4c(sc3ncn12)CCCC4`, the inhibition is -7.25% (inactive).

For `Cc1cccc(-n2c(N)c(C(=O)N3CCN(C)CC3)sc2=S)c1`, the inhibition was -3.91% (inactive).

`CC(=O)N1CC[n+]2c(-c3ccc([N+](=O)[O-])cc3)csc21`: the inhibition is -1.28% (inactive).

As for `Cc1ccc(NC(=O)c2sc3nc(N)c(C#N)cc3c2N)cc1`, the inhibition was -3.69% (inactive).
